Source: PubChem
Hits are enriched below; roughly 4.8% of the tested compounds scored in any of these assays.
CSC inhib: cancer stem cell inhibition. 300,000 tested, 1.1% active. inhibition, % at 7.5 µM. cancer stem cell-like cells viability, luminescence. AID 2717; in the data active = inhibition above about 75%; inconclusive = no clear call, values can overlap the other calls; tested in HMLE shEcad cells
Calb FLC: affects C. albicans growth with fluconazole; C. albicans CaCi-2 (fluconazole-resistant clinical isolate) + fluconazole, Alamar Blue growth, 48 h; growth inhibition, % (test concentration not listed); 300,000 tested, 0.57% active; AID 1979;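 active = growth inhibition above about 58% in most replicates, limit read from the data, passing the limit was not always enough; inconclusive = exactly half the replicates above a set limit; inactive = most replicates below a set limit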;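 note: all wells also contain fluconazole at 8 µg/ml as a sub-toxic cotreatment; 0% = median of DMSO wells and 100% = median of geldanamycin control wells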
Beta apoptosis: blocks beta cell apoptosis. protection from apoptosis, % (test concentration not listed). INS-1E cytokine-induced death, ATP luminescence, 48 h; percent of positive-control rescue, neutral wells zero. 300,000 tested, 0.8% active. AID 435005;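 active = Every replicate reaches about 75%, or at least half do and their mean reaches it too, limit read from the data; inconclusive = At least half of replicates reach the limit but their mean does not; inactive = Under half of replicates reach the limit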;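 note: 0% = cytokine-treated negative control wells and 100% = positive control rescue; higher means more ATP so stronger rescue from cytokine killing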
Mdm2 MdmX PPI: human Mdm2/MdmX binding inhibition; SaOS-2 split-luciferase Mdm2/MdmX complementation, luminescence; 330,000 tested, 3% active; O15151+Q00987; inhibition, % at 8 µM; AID 485346;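 active = inhibition of at least 50% at 8 µM in the primary screen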
MPTP block: permeability transition pore inhibition. 360,000 tested, 1.4% active. inhibition, % at 10 µM. isolated mouse mitochondria, Ca2+ swelling absorbance, 30 min;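 active = inhibition of 50% or more, scaled per plate between neutral and stimulator controls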;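 note: 0% = DMSO wells given calcium and 100% = 1 mM EGTA wells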
Mdm2 MdmX conf: confirmation of human Mdm2/MdmX interaction inhibitors | shares compounds with Mdm2 MdmX PPI | Mdm2-MdmX binding, luminescent assay | inhibition, % at 8 µM | 10,000 tested, 55% active; in the data active = inhibition above about 40%
Full FLuc ctr: counter-screen for Mdm2/MdmX inhibitors: full-length luciferase; shares compounds with Mdm2 MdmX PPI; inhibition, % at 8 µM; 6,200 tested, 77% active; SaOS-2 full-length luciferase counterscreen, luminescence;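 active = mean inhibition at 8 µM reaching about 37%, which flags the compound as non-specific, limit read from the data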;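 note: p53-null SaOS-2 cells with luciferase driven by a doxycycline-inducible promoter; compound on cells about two nights before reading with doxycycline added after day one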
An asterisk follows results filed as active; ? = inconclusive; . = no result shown.

SMILES | CSC inhib | Calb FLC | Beta apoptosis | Mdm2 MdmX PPI | MPTP block | Mdm2 MdmX conf | Full FLuc ctr
O=C(Cn1cncn1)NCCCc1ccccc1 | -7 | 7 | -1 | -5 | 0 | . | .
O=C(Nc1cccc(Cl)c1)ON1CCCCC1 | . | . | . | . | 5 | . | .
Cc1ccc(NC(=O)CSc2nc3ccccc3c3nc4ccccc4n23)cc1 | 2 | 2 | 41 | 81* | -2 | 58* | 70*
C[C@H]1COc2cccc(N(C)CCO)c2S(=O)(=O)N1 | . | . | . | . | -3 | . | .
COc1ccc(C(=O)/C=C/c2ccc(OC(=O)c3cc(OC)c(OC)c(OC)c3)cc2)cc1 | 17 | 0 | -5 | 57* | 0 | 5 | .
O=C(O)c1ccc(/C=N/Nc2ccc(F)cc2F)cc1 | 16 | ? | -6 | -140 | 2 | . | .
CCN(CC)c1ccc(/C=N/NC(=O)c2cccc(S(=O)(=O)Nc3ccccc3OC)c2)c(O)c1 | 108* | -6 | 91* | 77* | 2 | 79* | 15
Cc1cc(/C(N)=N/OC(=O)Nc2ccccc2)no1 | 10 | 16 | . | 9 | 1 | . | .
O=C(c1cccc(S(=O)(=O)N2CCc3ccccc32)c1)N1CCc2ccccc2C1 | . | . | 4 | 34 | 2 | . | .
CCOc1cc(NC(=O)CCl)c(OCC)cc1NC(=O)CCl | -3 | 3 | -3 | 96* | 1 | 80* | 60*
CC1(C(=O)NS(=O)(=O)c2cccc(C#N)c2)CCN1C(=O)CCC1CCCC1 (stereo not drawn) | . | . | . | . | 0 | . | .
CC(C)C[C@H]1CN=C(Nc2ccccc2)N1CCc1cccc(F)c1 | 26 | . | -5 | 58* | 1 | -19 | .
CCn1c2ccccc2c2cc(NC(=O)c3cc(OC)c(OC)c(OC)c3)ccc21 | . | 14 | . | 69* | 2 | 62* | 119*
Cc1ccc(S(=O)(=O)N2CCN(C(=O)c3ccc(COc4ccccc4)o3)CC2)cc1 | . | . | 6 | 15 | -1 | . | .
N=c1c2c(ncn1CCCO)Oc1ccc3ccccc3c1C2c1ccccc1 (stereo not drawn) | 15 | 29 | 111* | 58* | -4 | 31 | .
CC1(C(=O)NCc2ccccc2)CN(S(C)(=O)=O)CC(=O)N1CCc1ccc(O)cc1 (stereo not drawn) | . | . | . | . | 0 | . | .
Cc1ccc(C(C)C)c(OCc2nn(CC(=O)c3ccc(OC(F)F)cc3)c3[n+]2CCCCC3)c1 | 94* | 90* | 114* | 95* | 10 | 87* | 23
COc1cccc(/C(O)=C/c2nc3ccc(C(=O)NCCc4ccc(Cl)cc4)cc3[nH]c2=O)c1 | . | 17 | . | . | -2 | . | .
CCC(=O)N1CC2(CC(c3cccc(NC(=O)CC(c4ccccc4)c4ccccc4)c3)=NO2)C[C@H]1C(N)=O (stereo partly drawn) | -3 | -1 | 1 | -2 | -2 | . | .
CCn1c(CC(=O)Nc2cccc(OC)c2)nnc1SCC(=O)Nc1nccs1 | -5 | 22 | -1 | 57* | 0 | 54* | 59*
COc1ccc(Cl)cc1C(Nc1cccnc1)c1ccc2cccnc2c1O (stereo not drawn) | 3 | 102* | . | 67* | 0 | 63* | 44*
Cc1[nH]n(-c2ccccc2)c(=O)c1/C=N/NC(=O)c1cccc([N+](=O)[O-])c1 | 5 | . | -2 | 52* | 4 | 44* | 6
CCOc1ccc(-n2c(C)c(C(C)=O)c3cc(OC(C)=O)ccc32)cc1 | -3 | 8 | -4 | 76* | 0 | 80* | 53*
Cc1cc(NC(=O)CSc2nnc3c(C)cc4cc(C)c(C)cc4n23)no1 | 1 | 1 | 0 | 78* | 0 | -7 | .
O=C(Cc1csc(Nc2nc(=S)[nH]c3ccccc23)n1)NCc1cccc(Cl)c1 | -6 | . | 3 | 85* | 1 | 18 | .
O=C(NN=Cc1cc(Cl)ccc1[N+](=O)[O-])c1cccc2ccccc12 | . | . | . | . | 0 | . | .
O=C(Cc1csc(Nc2nc(=S)[nH]c3ccccc23)n1)N1CCN(c2cccc(C(F)(F)F)c2)CC1 | 70 | 7 | -3 | 69* | 0 | 15 | .
Cc1ccc(-n2nc3c(N4CCC(C(=O)NCc5ccccc5C)CC4)nnc(C)c3c2C)cc1 | 46 | -16 | 32 | 96* | -1 | 32 | .
CC(=O)Nc1nc(-c2ccc3c(c2)CC(C)N3C(=O)C2CC2)c(C)s1 (stereo not drawn) | -3 | -1 | 7 | 85* | -2 | 85* | 54*
